Data reported in ChEMBL document CHEMBL3988442, “University of Dundee, Small-Polar-MMV Screening Library” (2021).
For some of these results: Potency and affinity values are given separately.

Columns and labels:
Set-up in all cases: scale not given: direction of the effect not stated beside the values
[1] = biological target: Protein translocase subunit SecA (Escherichia coli (strain K12)) (UniProt P10408); assay: Assay to Identify E. coli SecA ATPase Inhibitors; type: functional; details: 30 µM
Chain of Protein translocase subunit SecA (Escherichia coli (strain K12)) (P10408 whole entry): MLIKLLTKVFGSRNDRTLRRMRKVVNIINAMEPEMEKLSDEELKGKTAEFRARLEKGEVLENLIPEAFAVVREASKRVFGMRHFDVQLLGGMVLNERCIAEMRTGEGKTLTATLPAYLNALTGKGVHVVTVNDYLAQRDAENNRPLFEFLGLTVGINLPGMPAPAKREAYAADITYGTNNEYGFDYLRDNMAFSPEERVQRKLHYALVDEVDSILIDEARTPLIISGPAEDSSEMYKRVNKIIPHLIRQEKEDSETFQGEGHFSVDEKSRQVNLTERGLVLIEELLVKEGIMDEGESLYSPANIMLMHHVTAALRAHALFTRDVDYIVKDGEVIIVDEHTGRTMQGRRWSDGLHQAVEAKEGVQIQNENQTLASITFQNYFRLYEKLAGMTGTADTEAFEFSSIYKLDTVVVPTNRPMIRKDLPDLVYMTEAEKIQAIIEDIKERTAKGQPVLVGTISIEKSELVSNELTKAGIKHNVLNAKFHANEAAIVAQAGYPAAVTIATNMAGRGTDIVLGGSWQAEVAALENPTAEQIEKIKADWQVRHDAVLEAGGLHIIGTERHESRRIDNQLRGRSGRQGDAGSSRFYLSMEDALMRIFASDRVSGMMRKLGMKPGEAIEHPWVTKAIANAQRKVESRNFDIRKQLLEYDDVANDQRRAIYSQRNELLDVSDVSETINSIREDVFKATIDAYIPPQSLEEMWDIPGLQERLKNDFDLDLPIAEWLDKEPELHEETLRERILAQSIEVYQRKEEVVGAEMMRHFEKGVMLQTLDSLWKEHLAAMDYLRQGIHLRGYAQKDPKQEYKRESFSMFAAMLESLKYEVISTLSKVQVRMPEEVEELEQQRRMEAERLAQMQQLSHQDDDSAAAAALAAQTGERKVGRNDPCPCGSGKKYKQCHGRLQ

[2] = biological target: T1, Ubiquitin-activating enzyme e1, putative (Leishmania donovani (strain BPK282A1)) (UniProt E9BSI1); assay: Leishmania donovani Ubiquitin Activating Enzyme (LdE1); type: functional; details: 30 µM
T1 sequence (whole entry): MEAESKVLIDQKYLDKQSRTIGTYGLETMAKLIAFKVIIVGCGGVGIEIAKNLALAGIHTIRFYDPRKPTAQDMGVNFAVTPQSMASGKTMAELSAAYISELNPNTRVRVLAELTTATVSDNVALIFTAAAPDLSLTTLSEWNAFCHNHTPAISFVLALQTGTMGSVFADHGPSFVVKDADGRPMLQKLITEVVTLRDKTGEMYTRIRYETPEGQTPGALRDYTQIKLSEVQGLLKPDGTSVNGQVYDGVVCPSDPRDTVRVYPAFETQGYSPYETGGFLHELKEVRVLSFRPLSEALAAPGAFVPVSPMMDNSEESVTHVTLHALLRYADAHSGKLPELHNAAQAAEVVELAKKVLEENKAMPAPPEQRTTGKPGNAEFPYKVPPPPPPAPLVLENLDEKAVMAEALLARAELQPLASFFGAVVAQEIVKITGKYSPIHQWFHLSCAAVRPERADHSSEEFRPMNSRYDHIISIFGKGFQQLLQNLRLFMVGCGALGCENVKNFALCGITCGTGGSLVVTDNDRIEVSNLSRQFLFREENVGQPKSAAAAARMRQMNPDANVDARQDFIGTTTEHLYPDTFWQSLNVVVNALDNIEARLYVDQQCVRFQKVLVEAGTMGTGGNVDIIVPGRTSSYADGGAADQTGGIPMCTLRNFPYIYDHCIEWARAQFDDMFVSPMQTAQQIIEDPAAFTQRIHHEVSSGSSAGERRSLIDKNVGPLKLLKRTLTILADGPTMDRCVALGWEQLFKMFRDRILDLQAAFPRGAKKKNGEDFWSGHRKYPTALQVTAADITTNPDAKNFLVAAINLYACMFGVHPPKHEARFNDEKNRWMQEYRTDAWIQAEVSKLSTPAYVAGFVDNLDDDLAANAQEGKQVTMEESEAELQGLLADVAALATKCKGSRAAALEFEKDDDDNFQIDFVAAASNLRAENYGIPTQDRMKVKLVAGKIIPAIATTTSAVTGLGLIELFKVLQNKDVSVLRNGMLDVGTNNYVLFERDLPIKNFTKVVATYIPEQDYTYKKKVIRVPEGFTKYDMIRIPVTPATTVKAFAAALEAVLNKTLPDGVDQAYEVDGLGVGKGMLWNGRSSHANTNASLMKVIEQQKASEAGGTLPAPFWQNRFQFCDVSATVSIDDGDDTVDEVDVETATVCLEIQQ

[3] = biological target: AMP-activated protein kinase, AMPK (Homo sapiens) (UniProt P54646+O43741+P54619+Q9UGJ0+Q9Y478+Q13131+Q9UGI9); assay: AMP-dependent Kinase enzyme assay. An in vitro enzyme assay that detects ADP turnover that is directly proportional to AMPK activity. This uses naive AMPK that is activated during the assay with MK-8722; type: functional; details: 30 µM
[4] = biological target: Sialic acid-binding Ig-like lectin 9 (Homo sapiens) (UniProt Q9Y336); assay: Hs-Siglec9 ALPHAscreen SOP 20170721; details: 10 µM
Chain of Sialic acid-binding Ig-like lectin 9 (Homo sapiens) (Q9Y336 whole entry): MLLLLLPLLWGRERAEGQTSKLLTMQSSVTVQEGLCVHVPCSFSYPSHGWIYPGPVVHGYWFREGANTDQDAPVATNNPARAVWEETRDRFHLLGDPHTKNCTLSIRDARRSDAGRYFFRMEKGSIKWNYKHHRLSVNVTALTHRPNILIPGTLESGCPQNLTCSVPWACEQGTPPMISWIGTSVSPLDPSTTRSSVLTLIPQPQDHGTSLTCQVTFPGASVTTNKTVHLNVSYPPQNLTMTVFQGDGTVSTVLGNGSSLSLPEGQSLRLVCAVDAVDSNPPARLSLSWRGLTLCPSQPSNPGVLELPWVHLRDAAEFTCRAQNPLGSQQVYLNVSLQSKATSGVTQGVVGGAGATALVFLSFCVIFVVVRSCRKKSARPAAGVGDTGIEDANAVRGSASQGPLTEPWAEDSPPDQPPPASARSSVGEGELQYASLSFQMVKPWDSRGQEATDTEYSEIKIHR

[5] = system: Trypanosoma cruzi; assay: Trypanosoma cruzi phosphomannomutase and mannose-1-phosphate guanylyltransferase assay; type: functional; details: 10 µM
[6] = biological target: T2, Arginase-2, mitochondrial (Homo sapiens) (UniProt P78540); assay: in vitro enzyme assay to detect the production of urea directly proportional to the activity of Arginase II; type: functional; details: 33.3 µM; further: in the data most compounds retested in dose-response had high values
T2 sequence (whole entry): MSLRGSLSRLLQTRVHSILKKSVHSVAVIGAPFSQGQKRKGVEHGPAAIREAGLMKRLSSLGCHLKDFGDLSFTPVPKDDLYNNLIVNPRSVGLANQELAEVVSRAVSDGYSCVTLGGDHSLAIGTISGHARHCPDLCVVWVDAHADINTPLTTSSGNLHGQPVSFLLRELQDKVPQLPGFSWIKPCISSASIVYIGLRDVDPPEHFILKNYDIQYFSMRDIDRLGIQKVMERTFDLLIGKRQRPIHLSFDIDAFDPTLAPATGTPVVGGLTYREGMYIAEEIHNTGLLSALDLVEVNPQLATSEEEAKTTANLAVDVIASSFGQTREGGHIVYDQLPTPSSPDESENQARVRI

[7] = biological target: T3, Proteasome subunit beta (Trypanosoma cruzi) (UniProt O96673); assay: Trypanosoma cruzi proteasome chymotrypsin-like activity (TcProtChymo) assay.; further: in the data most compounds retested in dose-response had high values; type: functional; details: 9.37 µM
T3 sequence (whole entry): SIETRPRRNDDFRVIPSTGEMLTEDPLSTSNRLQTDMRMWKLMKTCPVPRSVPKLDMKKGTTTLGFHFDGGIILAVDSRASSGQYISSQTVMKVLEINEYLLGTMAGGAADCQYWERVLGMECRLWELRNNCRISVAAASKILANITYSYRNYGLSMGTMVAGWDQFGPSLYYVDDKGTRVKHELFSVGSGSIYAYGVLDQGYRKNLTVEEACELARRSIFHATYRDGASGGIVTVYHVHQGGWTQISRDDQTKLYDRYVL

[8] = species: Homo sapiens; assay: To identify inhibition of the IFN signalling (Jak-Stat) pathway via expression of an eGFP reporter gene under the control of an IFN-stimulated response element (ISRE) containing MxA promoter.; type: functional; details: 30 µM
[9] = biological target: T4, Tyrosyl-tRNA synthetase, putative (Trypanosoma cruzi (strain CL Brener)) (UniProt Q4DSP6); assay: Trypanosoma cruzi tyrosyl tRNA synthetase (TcYRS) _High Tyrosine SOP; type: functional; details: 30 µM; further: in the data most compounds retested in dose-response had high values
T4 sequence (whole entry): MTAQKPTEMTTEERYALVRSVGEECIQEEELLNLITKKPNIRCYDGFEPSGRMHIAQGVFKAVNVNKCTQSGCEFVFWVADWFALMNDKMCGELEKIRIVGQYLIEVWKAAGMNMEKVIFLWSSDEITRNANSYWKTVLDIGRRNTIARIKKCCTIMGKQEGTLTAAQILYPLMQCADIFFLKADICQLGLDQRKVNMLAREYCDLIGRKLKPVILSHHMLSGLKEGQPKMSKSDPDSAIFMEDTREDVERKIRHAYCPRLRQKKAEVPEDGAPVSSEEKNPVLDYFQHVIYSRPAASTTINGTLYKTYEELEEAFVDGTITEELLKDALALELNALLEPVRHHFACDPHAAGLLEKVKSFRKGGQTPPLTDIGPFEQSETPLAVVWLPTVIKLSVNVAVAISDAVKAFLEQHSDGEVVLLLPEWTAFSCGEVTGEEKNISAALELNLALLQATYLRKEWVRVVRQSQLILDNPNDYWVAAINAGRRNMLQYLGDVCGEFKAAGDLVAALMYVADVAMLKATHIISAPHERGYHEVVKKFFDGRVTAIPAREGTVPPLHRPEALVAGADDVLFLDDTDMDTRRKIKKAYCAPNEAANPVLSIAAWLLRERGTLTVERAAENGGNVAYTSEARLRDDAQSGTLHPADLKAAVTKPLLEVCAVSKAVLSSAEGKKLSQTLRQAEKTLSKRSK

[10] = biological target: T4, Tyrosyl-tRNA synthetase, putative (Trypanosoma cruzi (strain CL Brener)); assay: Trypanosoma cruzi tyrosyl tRNA synthetase (TcYRS) SOP; type: functional; details: 30 µM
[11] = biological target: Chromo domain-containing protein 1 (Saccharomyces cerevisiae (strain ATCC 204508 / S288c) (Baker's yeast)) (UniProt P32657); assay: ScCHD-1 Enzyme Inhibition Assay; type: functional; details: 30 µM; further: in the data most compounds retested in dose-response had high values
Chain of Chromo domain-containing protein 1 (Saccharomyces cerevisiae (strain ATCC 204508 / S288c) (Baker's yeast)) (P32657 whole entry, the tested form may be a part): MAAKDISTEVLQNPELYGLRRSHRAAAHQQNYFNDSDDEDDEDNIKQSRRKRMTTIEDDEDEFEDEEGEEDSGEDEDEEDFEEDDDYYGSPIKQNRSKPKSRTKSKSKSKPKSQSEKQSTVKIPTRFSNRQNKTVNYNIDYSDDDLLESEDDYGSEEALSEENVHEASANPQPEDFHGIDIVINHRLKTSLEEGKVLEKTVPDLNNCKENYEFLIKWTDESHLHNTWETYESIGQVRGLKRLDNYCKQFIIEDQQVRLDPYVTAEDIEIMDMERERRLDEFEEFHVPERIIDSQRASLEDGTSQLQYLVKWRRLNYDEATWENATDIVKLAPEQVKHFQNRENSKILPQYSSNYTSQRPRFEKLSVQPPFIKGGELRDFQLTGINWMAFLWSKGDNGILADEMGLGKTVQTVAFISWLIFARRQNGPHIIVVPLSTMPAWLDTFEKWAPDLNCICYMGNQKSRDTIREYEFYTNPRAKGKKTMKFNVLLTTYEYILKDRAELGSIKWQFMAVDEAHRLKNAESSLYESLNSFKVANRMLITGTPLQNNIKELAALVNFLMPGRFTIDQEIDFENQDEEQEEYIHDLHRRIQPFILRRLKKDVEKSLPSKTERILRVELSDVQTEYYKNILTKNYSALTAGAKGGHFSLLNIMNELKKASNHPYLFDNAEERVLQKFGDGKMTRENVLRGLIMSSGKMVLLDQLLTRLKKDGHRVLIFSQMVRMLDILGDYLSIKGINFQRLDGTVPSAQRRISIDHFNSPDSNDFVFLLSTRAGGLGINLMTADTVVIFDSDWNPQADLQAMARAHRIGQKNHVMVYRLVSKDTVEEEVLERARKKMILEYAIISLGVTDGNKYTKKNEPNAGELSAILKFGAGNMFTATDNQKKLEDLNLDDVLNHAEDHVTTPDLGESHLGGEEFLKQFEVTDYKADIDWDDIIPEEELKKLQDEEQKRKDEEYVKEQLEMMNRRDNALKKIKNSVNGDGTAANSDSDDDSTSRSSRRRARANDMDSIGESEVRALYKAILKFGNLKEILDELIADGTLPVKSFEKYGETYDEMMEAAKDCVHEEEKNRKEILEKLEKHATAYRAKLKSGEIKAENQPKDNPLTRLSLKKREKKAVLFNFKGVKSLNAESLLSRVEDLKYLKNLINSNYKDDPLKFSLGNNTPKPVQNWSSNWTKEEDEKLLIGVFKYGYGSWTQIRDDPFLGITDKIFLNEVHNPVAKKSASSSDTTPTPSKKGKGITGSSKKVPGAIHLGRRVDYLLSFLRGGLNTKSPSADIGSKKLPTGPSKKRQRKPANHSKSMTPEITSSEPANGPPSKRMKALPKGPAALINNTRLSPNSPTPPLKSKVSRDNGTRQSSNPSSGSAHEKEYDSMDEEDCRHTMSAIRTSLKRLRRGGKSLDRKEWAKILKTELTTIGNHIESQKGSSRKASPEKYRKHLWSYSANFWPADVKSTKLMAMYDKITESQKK

Row | Structure (SMILES) | Percent Effect [1] | Percent Effect [2] | Percent Effect [3] | Percent Effect [4] | Percent Effect [5] | Percent Effect [6] | Percent Effect [7] | Percent Effect [8] | Percent Effect [9] | Percent Effect [10] | Percent Effect [11]
1 | O=C(Cn1ccc2c(Cl)cccc21)N[C@@H](C(=O)O)c1ccccc1 | -1.64% | 4% | 6.31% | 0.703% | -4.71% | -7.57% | 19.8% | -11.3% | -7.41% | -2.56% | -4.5%
2 | CC(=O)N(C)CC(=O)Nc1cccc(N2CCN(CC3CC3)CC2)c1 | -6.27% | 5.41% | -9.55% | 0.217% | -1.86% | -13.2% | 1.46% | 4.97% | 3.23% | 11.1% | 0.0532%
3 | O=C(NCC1CC1)Nc1cccc(N2CCN(CC3CC3)CC2)c1 | -6.91% | 13.5% | -7.28% | 31.9% | 5.38% | 1.24% | 6.78% | -5.11% | 3.23% | 16.1% | -13.1%
4 | Cn1cccc1C(=O)N1CCc2ncnc(C3CC3)c2CC1 | -4.53% | 13.3% | 9.69% | -5.45% | -5.12% | -0.699% | 21.1% | 22.4% | 0% | 6.41% | -1.35%
5 | CC(NC(=O)NCC1(c2ccc(F)cc2)CCC1)c1nncn1C (stereo unspecified) | -5.85% | 15.8% | 2.85% | 8.69% | -3.83% | 0% | 2.62% | 7.23% | 6.4% | 23.5% | 2.89%
6 | CCc1cc(NCc2ccccc2CN2CCCC2)n2ncnc2n1 | -5.91% | 0% | -0.284% | -9.79% | -4.38% | 5.92% | 17.4% | -22.7% | 3.19% | -2.6% | -5.77%
7 | CCN1CCC(CNC(=O)NCc2cc(-c3ccc(C)cc3)no2)C1 (stereo unspecified) | 0.151% | 0% | -6.65% | 3.46% | 3.44% | -3.14% | 12.2% | 5.69% | 10.9% | 25.6% | -5.52%
8 | COc1ccc(NC(=O)C2CCOC2)c(N2CCN(C(C)=O)CC2)n1 (stereo unspecified) | -2.36% | 2.7% | -66.2% | 2.08% | -0.391% | 2.5% | 19.7% | 2.27% | 8.91% | 11% | -5.79%
9 | CC(C)c1cc(NCC(O)CO)n2nccc2n1 (stereo unspecified) | -2.58% | 8.11% | 0.503% | 25.3% | 3.48% | 11.9% | 19.3% | 9% | 1.59% | 12.2% | -9.93%
10 | CCn1c(CN2CCCN(C(=O)OC)CC2)nc2c(F)cccc21 | -2.85% | 15.8% | -5.17% | 7.02% | -3.95% | 8.81% | 9.69% | -5.04% | 6.37% | 12.2% | -4.43%
11 | COc1cccc(C2CCCN2Cc2nc3c(cnn3C)c(=O)[nH]2)c1 (stereo unspecified) | -0.893% | 22.8% | 2.53% | -5.13% | 0.661% | 3.8% | 14.2% | 17.2% | 6.4% | 24.1% | -5.39%
